Test results taken from PubChem BioAssay (NCATS).
Unmarked numbers belong to inactive results. No rule for the calls is given here.

tested on: HIV-1 nucleocapsid protein NCp7 (binding to TG oligonucleotide); experiment: HIV Nucleocapsid (AID 346); details: HIV-1 NC / fluorescein-TGTGTGTG probe, fluorescence polarization;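 also: potency is for inhibitors that block NC binding and lower polarization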
Outline: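 HIV-1 NC (100 nM) binding to fluorescein-labelled ssDNA TG4xF (10 nM) in Hepes pH 7.5, 250mM NaCl, 1uM ZnCl2, TCEP and 2-mercaptoethanol; compounds pin-transferred, 1 hr room temperature, fluorescence polarization read on CCD imager.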
Potency is read from the fitted curve at half-maximal effect.

SMILES | Potency [µM]
O=C(c1cccc(F)c1)N1CCC[C@@]2(CCN(Cc3ccncc3)C2)C1 | > 20
CN(Cc1ccco1)c1cc(-c2ccoc2)ncn1 | > 20
CN(C)C(=O)c1ccc(-c2cc(NCc3cccs3)ncn2)cc1 | > 20
COCCNc1ccnc(-c2ccccc2CN(C)C)n1 | > 20
CN1CCN(c2ncc3nc(-c4ccc(F)cc4)c(=O)n(Cc4cccs4)c3n2)CC1 | > 20
Cn1cccc1C(=O)N1CCC[C@@]2(CCN(Cc3ccccc3)C2)C1 | > 20
Cc1ccccc1-c1nc(N2CCOCC2)c2ccccc2n1 | > 20
COc1ccc(Oc2ncc3ncc(=O)n(Cc4ccc(F)cc4)c3n2)cc1 | > 20
COC(=O)N1CCC2(CCN(C(=O)Nc3cccc(F)c3)CC2)CC1 | > 20
COCCn1c(=O)c(C)nc2cnc(Oc3cccc(Cl)c3)nc21 | > 4
COc1ccc(-c2nc3cnc(N4CCNCC4)nc3n(Cc3cccc(OC)c3)c2=O)cc1 | > 20
COc1ccc(-c2nc3cnc(N(C)C)nc3n(Cc3ccc(F)cc3)c2=O)cc1 | > 20
CS(=O)(=O)N1CCC2(CCN(Cc3ccc(C#N)cc3)CC2)CC1 | > 20
COc1ccccc1CNc1ncncc1-c1ccccc1CN(C)C | > 20
c1cncc(CNc2ncncc2-c2ccoc2)c1 | > 20
COCCn1c(=O)c(-c2ccccc2)nc2cnc(Nc3ccccc3)nc21 | > 20
COCCn1c(=O)c(-c2cn(C)c3ccccc23)nc2cnc(N3CCNCC3)nc21 | > 20
COc1cccc(-c2ccc3ncnc(NCc4cccnc4)c3c2)c1 | > 20
COc1cccc(Cn2c(=O)c(-c3cc(F)cc(F)c3)nc3cnc(N4CCNCC4)nc32)c1 | > 20
COc1ccc(-n2c(=O)c(-c3ccccc3)nc3cnc(N4CCNCC4)nc32)cc1 | > 20

SMILES | Potency [µM]
COC(=O)N1CCC2(CCCN(C(=O)Nc3cccc(C#N)c3)C2)CC1 | > 20
COc1ccc(NC(=O)N2CCC3(CC2)CCN(C(=O)c2cnccn2)CC3)cc1 | > 20
COc1ccc(-n2c(=O)cnc3cnc(N4CCN(C)CC4)nc32)cc1 | > 20
COc1ccccc1CNc1ncnc2ccc(-c3ccc(N(C)C)cc3)cc12 | > 20
COCCNc1ccnc(-c2c(C)noc2C)n1 | > 20
N#Cc1cccc(-c2cc(NCc3cccs3)ncn2)c1 | > 20
CC(=O)N1CCC2(CCCN(C(c3ccccc3)c3ccccc3)C2)CC1 | > 20
COCC(=O)N1CCC2(CCN(Cc3nccs3)CC2)CC1 | > 20
CS(=O)(=O)N1CCC2(CC1)CN(Cc1nccs1)C2 | > 20
COCC(=O)N1CCC[C@@]2(CCN(c3ccncc3)C2)C1 | > 20
CN(C)c1ncc2ncc(=O)n(C3CC3)c2n1 | > 20
COc1ccccc1CN1CCCC2(CCN(C(=O)c3ccncc3)CC2)C1 | > 20
COc1ccc(-c2nc3cnc(N4CCNCC4)nc3n(-c3ccccc3)c2=O)cc1 | > 20
COCCn1c(=O)c(C)nc2cncnc21 | > 20
COc1ncc2nc(-c3ccc(Cl)cc3)c(=O)n(CCC#N)c2n1 | > 20
COc1cccc(Cn2c(=O)c(-c3cccs3)nc3cnc(OC)nc32)c1 | > 20
CCNc1ncc2nc(CCc3ccccc3)c(=O)n(Cc3cccc(OC)c3)c2n1 | > 20
Cc1nc2cncnc2n(Cc2ccc(F)cc2)c1=O | > 20
c1cncc(-c2cncnc2-n2ccnc2)c1 | > 20
COc1ccc(C(=O)N2CCC3(CC2)CN(c2ccncc2)C3)cc1 | > 20
